The values that follow come from ChEMBL document CHEMBL1961873, “Compounds: GSK PKIS; Assays: Nanosyn kinase panel” (2012).

In experiment [1] the target is Tyrosine-protein kinase SYK (Homo sapiens) (UniProt P43405). To be noted: at 1 µM.
The target in experiment [2] is T1, Tyrosine-protein kinase Tec (Homo sapiens) (UniProt P42680).
T1 sequence (whole entry): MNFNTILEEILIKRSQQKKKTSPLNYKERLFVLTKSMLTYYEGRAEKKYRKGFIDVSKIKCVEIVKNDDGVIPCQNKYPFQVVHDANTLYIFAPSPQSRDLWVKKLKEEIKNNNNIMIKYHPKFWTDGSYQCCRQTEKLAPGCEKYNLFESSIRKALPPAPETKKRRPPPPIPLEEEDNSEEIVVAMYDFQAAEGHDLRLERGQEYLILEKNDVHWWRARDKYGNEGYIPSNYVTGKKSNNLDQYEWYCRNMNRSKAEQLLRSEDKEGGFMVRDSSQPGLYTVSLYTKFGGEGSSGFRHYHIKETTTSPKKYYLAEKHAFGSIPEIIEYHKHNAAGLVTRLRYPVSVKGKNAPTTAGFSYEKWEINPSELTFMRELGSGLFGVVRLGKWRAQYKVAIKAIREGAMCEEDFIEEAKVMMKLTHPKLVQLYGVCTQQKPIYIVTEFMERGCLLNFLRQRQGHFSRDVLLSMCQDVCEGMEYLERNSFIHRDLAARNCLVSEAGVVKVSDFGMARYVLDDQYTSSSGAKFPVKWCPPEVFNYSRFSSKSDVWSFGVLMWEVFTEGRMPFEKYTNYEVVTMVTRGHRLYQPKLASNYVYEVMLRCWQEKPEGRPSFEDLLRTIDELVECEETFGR
Conditions: at 0.1 µM.

The target in experiment [3] is T1, Tyrosine-protein kinase Tec (Homo sapiens). To be noted: at 1 µM.
Experiment [4] has as its target Angiopoietin-1 receptor (Homo sapiens) (UniProt Q02763). Conditions: at 0.1 µM.
For experiment [5] the target is unchanged. Conditions: at 1 µM.
For experiment [6], the target named is T2, Non-receptor tyrosine-protein kinase TNK1 (Homo sapiens) (UniProt Q13470).
T2 sequence (whole entry): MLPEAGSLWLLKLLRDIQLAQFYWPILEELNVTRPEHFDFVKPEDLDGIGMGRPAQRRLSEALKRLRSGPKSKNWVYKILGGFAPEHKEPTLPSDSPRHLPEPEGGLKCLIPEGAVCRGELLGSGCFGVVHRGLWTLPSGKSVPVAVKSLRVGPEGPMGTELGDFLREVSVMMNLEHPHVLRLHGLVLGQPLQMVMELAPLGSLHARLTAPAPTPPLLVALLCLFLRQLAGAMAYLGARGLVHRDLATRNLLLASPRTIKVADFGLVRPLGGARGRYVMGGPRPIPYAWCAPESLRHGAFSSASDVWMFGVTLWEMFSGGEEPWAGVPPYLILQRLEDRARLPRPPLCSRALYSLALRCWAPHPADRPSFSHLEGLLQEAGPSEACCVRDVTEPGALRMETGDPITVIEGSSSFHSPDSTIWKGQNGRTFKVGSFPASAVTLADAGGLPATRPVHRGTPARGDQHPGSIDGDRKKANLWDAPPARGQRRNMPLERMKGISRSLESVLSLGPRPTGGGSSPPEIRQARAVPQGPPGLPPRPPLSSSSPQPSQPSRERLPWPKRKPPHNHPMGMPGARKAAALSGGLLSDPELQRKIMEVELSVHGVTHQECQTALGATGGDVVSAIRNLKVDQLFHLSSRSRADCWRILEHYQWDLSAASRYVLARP
Conditions: at 0.1 µM.

Experiment [7] addresses T2, Non-receptor tyrosine-protein kinase TNK1 (Homo sapiens). Conditions: at 1 µM.
For experiment [8], the target named is Activated CDC42 kinase 1 (Homo sapiens) (UniProt Q07912). To be noted: at 0.1 µM.
Chain of Activated CDC42 kinase 1 (Homo sapiens) (Q07912 whole entry, looked up): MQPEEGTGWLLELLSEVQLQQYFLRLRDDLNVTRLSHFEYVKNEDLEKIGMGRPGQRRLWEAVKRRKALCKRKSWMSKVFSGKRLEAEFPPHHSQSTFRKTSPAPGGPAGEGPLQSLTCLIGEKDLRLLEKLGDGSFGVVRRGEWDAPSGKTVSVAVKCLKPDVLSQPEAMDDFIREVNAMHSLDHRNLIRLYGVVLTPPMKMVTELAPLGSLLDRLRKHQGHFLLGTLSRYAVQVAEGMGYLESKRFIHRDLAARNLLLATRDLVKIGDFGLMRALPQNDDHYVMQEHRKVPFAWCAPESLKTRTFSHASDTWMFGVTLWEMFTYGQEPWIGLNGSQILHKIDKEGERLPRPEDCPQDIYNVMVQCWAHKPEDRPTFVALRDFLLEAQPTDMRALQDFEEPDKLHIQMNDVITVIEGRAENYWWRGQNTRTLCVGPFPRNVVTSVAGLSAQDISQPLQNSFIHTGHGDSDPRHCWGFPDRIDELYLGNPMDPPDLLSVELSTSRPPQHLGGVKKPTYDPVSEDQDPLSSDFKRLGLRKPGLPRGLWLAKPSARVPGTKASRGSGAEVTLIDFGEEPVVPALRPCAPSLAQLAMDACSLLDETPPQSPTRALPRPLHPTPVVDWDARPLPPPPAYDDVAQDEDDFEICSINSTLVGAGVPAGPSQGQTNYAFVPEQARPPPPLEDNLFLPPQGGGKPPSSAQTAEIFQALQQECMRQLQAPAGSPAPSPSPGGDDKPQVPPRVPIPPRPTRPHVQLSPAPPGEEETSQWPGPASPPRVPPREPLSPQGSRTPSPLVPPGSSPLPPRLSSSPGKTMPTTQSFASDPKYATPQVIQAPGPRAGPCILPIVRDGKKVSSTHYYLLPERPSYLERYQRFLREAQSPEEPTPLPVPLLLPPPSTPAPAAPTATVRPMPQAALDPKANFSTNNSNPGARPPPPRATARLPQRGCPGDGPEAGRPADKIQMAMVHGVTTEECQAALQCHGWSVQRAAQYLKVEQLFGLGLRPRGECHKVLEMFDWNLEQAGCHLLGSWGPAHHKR
Experiment [9] shares this target. To be noted: at 1 µM.
In experiment [10] the target is High affinity nerve growth factor receptor (Homo sapiens) (UniProt P04629). To be noted: at 0.1 µM.
Chain of High affinity nerve growth factor receptor (Homo sapiens) (P04629 33-796 limits assumed): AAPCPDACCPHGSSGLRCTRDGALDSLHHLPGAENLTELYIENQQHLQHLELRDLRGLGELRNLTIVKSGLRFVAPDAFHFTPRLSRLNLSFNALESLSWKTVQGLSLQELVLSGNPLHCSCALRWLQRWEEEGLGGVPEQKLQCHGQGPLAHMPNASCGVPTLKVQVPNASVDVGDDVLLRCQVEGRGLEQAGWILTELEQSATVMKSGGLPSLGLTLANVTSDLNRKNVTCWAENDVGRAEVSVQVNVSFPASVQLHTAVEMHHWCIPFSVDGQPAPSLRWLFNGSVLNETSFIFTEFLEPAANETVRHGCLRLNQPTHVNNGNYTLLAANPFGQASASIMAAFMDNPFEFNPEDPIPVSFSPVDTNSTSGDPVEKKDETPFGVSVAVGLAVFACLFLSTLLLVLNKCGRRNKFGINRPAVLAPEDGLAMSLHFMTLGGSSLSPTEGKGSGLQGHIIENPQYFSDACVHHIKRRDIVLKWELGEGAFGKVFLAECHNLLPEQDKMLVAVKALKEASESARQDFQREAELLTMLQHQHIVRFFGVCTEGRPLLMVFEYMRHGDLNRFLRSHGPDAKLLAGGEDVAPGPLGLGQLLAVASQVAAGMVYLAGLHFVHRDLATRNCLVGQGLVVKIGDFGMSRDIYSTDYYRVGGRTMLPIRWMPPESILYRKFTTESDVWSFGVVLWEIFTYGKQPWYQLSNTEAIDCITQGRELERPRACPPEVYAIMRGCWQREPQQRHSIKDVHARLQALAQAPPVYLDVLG
Experiment [11] has the same target. Conditions: at 1 µM.
The target of experiment [12] is BDNF/NT-3 growth factors receptor (Homo sapiens) (UniProt Q16620). Conditions: at 0.1 µM.
Chain of BDNF/NT-3 growth factors receptor (Homo sapiens) (Q16620 32-822 limits assumed): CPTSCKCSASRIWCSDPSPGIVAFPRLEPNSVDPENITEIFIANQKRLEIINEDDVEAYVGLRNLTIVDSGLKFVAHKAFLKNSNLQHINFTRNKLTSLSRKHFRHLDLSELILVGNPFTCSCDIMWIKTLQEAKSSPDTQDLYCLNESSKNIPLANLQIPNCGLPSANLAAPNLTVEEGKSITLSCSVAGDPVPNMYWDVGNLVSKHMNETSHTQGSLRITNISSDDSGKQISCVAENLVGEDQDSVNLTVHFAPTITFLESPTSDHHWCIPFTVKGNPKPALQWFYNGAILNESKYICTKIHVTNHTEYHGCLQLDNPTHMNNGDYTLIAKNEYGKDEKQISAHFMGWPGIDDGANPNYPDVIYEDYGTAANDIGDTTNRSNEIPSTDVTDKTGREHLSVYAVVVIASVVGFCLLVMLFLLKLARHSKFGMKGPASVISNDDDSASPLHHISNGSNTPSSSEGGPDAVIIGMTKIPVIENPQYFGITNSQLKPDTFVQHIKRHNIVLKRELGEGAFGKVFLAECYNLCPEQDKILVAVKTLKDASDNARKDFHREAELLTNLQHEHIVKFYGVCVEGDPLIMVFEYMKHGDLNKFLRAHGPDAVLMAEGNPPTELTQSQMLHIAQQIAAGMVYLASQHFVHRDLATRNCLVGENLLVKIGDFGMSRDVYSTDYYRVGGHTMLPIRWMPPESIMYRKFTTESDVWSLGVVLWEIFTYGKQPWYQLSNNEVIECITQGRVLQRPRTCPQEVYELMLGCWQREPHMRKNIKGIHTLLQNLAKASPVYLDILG
Experiment [13] has the same target. To be noted: at 1 µM.
Experiment [14] has as its target NT-3 growth factor receptor (Homo sapiens) (UniProt Q16288). To be noted: at 0.1 µM.
For experiment [15] the target is unchanged. To be noted: at 1 µM.
Experiment [16] concerns the target T3, Tyrosine-protein kinase TXK (Homo sapiens) (UniProt P42681).
T3 sequence (whole entry): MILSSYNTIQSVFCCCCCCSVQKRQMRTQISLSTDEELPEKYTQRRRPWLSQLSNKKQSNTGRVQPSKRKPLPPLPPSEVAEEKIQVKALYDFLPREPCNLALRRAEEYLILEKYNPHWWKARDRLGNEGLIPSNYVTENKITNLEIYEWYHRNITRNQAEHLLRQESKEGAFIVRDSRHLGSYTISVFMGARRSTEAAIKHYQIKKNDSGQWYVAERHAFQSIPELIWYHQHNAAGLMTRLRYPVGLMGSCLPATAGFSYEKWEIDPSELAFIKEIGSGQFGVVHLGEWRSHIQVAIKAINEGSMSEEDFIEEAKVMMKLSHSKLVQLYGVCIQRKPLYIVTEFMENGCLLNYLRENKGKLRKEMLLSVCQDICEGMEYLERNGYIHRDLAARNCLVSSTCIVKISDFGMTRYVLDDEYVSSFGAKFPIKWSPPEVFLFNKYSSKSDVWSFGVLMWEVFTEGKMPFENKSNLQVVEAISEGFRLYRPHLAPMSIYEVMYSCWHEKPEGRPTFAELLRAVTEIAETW
Conditions: at 0.1 µM.

In experiment [17] the target is T3, Tyrosine-protein kinase TXK (Homo sapiens). To be noted: at 1 µM.
The target in experiment [18] is Non-receptor tyrosine-protein kinase TYK2 (Homo sapiens) (UniProt P29597). Conditions: at 0.1 µM.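 Also: each value is a mean of the inhibition readings.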
The target in experiment [19] is T4, Dual specificity protein kinase TTK (Homo sapiens) (UniProt P33981).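 Also: reported figures are mean TTK inhibition at 1 µM.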
T4 sequence (whole entry): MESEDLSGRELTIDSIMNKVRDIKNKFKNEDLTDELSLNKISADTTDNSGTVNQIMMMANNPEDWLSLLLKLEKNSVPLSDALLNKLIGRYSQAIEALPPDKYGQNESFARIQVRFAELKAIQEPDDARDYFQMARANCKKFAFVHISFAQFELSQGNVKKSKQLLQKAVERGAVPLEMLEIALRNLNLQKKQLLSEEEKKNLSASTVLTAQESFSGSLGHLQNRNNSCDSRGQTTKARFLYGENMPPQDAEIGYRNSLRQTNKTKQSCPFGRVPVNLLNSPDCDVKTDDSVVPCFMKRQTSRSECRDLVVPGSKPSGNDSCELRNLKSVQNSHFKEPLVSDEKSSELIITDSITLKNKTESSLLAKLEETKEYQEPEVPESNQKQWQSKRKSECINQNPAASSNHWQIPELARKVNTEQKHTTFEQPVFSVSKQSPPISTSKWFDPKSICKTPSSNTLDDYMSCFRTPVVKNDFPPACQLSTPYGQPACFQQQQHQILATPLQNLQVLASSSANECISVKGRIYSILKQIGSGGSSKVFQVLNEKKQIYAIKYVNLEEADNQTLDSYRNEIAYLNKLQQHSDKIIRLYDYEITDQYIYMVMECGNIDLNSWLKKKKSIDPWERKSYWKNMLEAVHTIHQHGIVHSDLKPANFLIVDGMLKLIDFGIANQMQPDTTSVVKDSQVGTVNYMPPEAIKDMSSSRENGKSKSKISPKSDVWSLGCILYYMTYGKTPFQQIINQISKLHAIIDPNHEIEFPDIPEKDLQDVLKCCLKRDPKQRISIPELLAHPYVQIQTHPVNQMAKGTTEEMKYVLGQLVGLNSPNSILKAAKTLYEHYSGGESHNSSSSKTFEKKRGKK
Conditions: at 1 µM.

Experiment [20] has as its target T5, Aurora kinase A (Homo sapiens) (UniProt O14965).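 Also: each reported value is a mean percent inhibition of Aurora-A.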
T5 sequence (whole entry): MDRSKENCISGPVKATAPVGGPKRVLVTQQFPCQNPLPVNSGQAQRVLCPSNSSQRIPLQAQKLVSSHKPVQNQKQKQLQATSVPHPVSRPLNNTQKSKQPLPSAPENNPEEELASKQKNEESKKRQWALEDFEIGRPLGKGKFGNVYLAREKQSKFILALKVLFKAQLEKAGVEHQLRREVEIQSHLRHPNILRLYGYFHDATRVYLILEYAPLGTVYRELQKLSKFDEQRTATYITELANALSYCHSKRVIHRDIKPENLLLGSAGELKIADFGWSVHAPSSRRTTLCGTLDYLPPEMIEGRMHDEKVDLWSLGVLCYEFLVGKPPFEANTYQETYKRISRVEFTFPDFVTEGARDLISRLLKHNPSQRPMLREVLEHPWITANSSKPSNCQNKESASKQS
Conditions: at 0.1 µM.

As a reminder, the inhibition is the drop in the measured response relative to a control, in per cent.

The structures appear in SMILES notation.

Chain of NT-3 growth factor receptor (Homo sapiens) (Q16288 32-839 limits assumed): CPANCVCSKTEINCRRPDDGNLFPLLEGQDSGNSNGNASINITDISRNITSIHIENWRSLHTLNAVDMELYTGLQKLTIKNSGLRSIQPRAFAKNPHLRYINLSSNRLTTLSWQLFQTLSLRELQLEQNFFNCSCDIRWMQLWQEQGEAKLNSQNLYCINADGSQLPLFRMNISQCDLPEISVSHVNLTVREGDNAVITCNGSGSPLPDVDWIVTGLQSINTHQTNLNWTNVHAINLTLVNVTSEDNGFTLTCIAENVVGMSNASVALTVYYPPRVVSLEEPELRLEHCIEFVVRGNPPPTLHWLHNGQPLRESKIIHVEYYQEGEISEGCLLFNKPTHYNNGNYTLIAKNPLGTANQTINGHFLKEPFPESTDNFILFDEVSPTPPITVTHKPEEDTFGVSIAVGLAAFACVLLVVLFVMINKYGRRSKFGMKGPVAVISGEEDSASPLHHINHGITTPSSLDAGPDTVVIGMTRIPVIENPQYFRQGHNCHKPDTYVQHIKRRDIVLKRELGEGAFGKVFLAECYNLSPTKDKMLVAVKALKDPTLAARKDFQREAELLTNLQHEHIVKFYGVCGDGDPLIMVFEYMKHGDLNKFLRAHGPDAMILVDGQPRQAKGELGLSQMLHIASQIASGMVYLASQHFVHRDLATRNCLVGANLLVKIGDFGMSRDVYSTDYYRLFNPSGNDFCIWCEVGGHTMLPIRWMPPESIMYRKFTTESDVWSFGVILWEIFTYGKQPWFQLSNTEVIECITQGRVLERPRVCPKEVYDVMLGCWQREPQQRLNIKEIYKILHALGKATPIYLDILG
Chain of Angiopoietin-1 receptor (Homo sapiens) (Q02763 whole entry): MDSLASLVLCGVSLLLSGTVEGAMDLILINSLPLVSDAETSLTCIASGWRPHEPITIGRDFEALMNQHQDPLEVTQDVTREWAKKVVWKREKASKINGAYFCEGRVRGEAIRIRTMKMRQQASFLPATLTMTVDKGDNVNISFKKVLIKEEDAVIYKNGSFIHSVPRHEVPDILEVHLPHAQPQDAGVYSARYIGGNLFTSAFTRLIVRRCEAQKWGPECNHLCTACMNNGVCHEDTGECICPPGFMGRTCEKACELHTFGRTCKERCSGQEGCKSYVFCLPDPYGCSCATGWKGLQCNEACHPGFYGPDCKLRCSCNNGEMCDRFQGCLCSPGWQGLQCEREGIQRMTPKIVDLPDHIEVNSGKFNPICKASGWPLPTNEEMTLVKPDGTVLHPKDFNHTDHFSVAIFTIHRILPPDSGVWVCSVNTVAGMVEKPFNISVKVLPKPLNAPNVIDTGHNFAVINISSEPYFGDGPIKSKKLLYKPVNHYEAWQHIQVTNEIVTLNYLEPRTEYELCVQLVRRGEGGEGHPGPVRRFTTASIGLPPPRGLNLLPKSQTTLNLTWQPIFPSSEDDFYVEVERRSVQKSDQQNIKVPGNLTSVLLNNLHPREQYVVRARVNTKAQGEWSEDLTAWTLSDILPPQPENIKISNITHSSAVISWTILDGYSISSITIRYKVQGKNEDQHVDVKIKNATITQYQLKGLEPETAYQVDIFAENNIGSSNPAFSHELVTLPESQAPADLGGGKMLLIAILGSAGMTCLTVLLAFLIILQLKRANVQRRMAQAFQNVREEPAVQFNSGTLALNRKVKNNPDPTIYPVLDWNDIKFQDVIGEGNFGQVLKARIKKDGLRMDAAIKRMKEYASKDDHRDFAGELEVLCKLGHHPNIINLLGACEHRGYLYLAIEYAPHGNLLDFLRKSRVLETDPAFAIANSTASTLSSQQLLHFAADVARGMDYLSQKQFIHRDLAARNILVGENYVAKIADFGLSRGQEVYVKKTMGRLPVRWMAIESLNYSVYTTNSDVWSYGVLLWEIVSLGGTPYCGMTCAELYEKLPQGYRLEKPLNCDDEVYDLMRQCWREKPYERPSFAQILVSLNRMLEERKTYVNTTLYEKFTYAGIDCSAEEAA

As to `Cc1ccc(C(=O)NC2CC2)cc1-c1ccc2[nH]ncc2c1`, the inhibition in experiment [1] is -0.05%; in experiment [2], -3.67%; in experiment [3], -3.15%; in experiment [4], 0.34%; in experiment [5], 3.3%; in experiment [6], -1.01%. For the same compound, the inhibition in experiment [7] is 4.02%; in experiment [8], -0.76%; in experiment [9] it was 2.48%; in experiment [10] it was 1.88%; in experiment [11] it was -1.16%; in [12] it was -1.91%. For the same compound, the inhibition is -0.53% in experiment [13]; -1.71% in experiment [14]; 0.33% in experiment [15]; -2.22% in experiment [16]; 0.71% in experiment [17]; 0.52% in [18]. The inhibition in [19] is -6.13%; in experiment [20], -3.2%.
Regarding `CC(C)c1ccc2c(c1)NC(=O)/C2=N/Nc1ccc(S(N)(=O)=O)cc1`, the inhibition was found to be 1.53% in experiment [1]; 1.22% in [2]; 3.98% in experiment [3]; 1.55% in experiment [4]; 3.02% in experiment [5]; 2.2% in [6]. Moreover, the inhibition in experiment [7] came out at 9.9%; in [8] it was 0.13%; in experiment [9] it was 4.69%; in [10] it was 3.96%; in experiment [11], 26.1%; in experiment [12] it was 4.87%. Moreover, the inhibition in experiment [13] turned out to be 31.5%; in [14], 7.71%; in [15] it was 34.9%; in [16], 1.51%; in [17] it was 3.5%; in experiment [18] it was 0.63%. The results for the inhibition in experiment [19] and in experiment [20] were 3.55% and 1.5%, respectively.
Consider `Cc1nc(-c2ccccc2)n2nc(NCCCN3CCOCC3)ncc12`, for which the inhibition in experiment [1] is 3.52%; in experiment [2] it was 2.69%; in [3], 3.32%; in experiment [4] it was 4.19%; in experiment [5] it was 5.74%; in experiment [6], 1.98%. For the same compound, the inhibition turned out to be 2.53% in [7]; 0.58% in experiment [8]; 1.15% in experiment [9]; 0.31% in [10]; 5.06% in experiment [11]; 1.8% in experiment [12]. The inhibition was 3.5% in experiment [13]; 2.73% in [14]; 2.25% in experiment [15]; 4.46% in [16]; 3.59% in [17]; -3.48% in experiment [18]. Besides, the inhibition in experiment [19] came to 5.84%; in experiment [20] it was 3.52%.
On to `CN(C)C(=O)O[C@@H]1CN[C@@H](C#Cc2cc3ncnc(Nc4ccc(OCc5cccc(F)c5)c(Cl)c4)c3s2)C1`, for which the inhibition in [1] was 0.74%; in [2], 2.88%; in experiment [3], 6.39%; in [4] it was 1.52%; in experiment [5], 4.73%; in experiment [6] it was 0.44%. The inhibition in experiment [7] is 8.64%; in experiment [8], -0.35%; in [9] it was -0.22%; in experiment [10] it was -3.09%; in experiment [11] it was -4.24%; in experiment [12], -0.65%. Moreover, the inhibition in [13] was -0.85%; in experiment [14] it was 2.82%; in experiment [15] it was 0.46%; in experiment [16], 2.85%; in [17], 5.35%; in experiment [18] it was 1.84%. Moreover, the values for the inhibition in experiment [19] and in experiment [20] were 4.98% and 1.79%, respectively.
Turning to `COc1cc(Nc2nccc(-c3cnn4ncccc34)n2)cc(OC)c1`, the inhibition in experiment [1] came to 61.2%; in experiment [2], 9.2%; in [3], 42.9%; in experiment [4] it was 7.05%; in [5], 39.6%; in experiment [6], 26.8%. Further, the inhibition is 64.4% in [7]; 3.06% in experiment [8]; 35.6% in experiment [9]; 0.98% in [10]; 26.7% in [11]; 5.6% in experiment [12]. Also, the inhibition in [13] amounted to 39.5%; in experiment [14], 9.63%; in [15], 45.6%; in experiment [16] it was 5.79%; in experiment [17], 31.4%; in [18], 4.29%. Further, the inhibition is 15.4% in experiment [19] and 20.9% in [20].
For `CCn1c(-c2nonc2N)nc2c(C#CC(C)(C)O)nc(OCCNC)cc21`, the inhibition in [1] came out at 0.91%; in experiment [2], 5.49%; in experiment [3], 3.22%; in experiment [4], 2.67%; in [5] it was 6.8%; in experiment [6], 0.64%. Besides, the inhibition is 3.22% in experiment [7]; 0.83% in [8]; 1.43% in experiment [9]; 3.54% in [10]; 6.23% in experiment [11]; 3.15% in experiment [12]. Besides, the inhibition in [13] was 3.59%; in experiment [14], 1.5%; in [15] it was 2.5%; in experiment [16] it was 3.81%; in [17], 2.46%; in experiment [18], -0.47%. Also, the values for the inhibition in experiment [19] and in experiment [20] were 9.85% and 1.75%, respectively.
